Compound activity (PubChem)
FBA Mtb inh – Mtb fructose-bisphosphate aldolase inhibition; inhibition, % at 1 µM; AID 588726; 2.3% of 360,000 active; P9WQA3; purified M. tuberculosis FBA, fluorescence read-out; in the data active = inhibition above about 27%;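 note: 0% = vehicle and 100% = reference inhibitor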
Target sequence (P9WQA3 whole entry, looked up): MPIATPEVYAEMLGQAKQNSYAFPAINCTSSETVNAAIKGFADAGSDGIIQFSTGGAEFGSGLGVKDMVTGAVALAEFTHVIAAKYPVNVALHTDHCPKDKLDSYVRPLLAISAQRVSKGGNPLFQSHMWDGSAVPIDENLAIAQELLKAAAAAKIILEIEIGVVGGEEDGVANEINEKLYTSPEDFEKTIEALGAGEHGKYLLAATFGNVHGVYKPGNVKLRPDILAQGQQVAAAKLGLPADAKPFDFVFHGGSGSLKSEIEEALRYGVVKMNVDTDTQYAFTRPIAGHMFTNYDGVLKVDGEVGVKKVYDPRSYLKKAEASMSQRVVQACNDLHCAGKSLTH
Mtb bLac sens – beta-lactam sensitization of Mtb H37Rv. inhibition, % at 25 µM. AID 434955. 0.27% of 330,000 active. M. tuberculosis H37Rv growth with meropenem, percent inhibition; call rule not given here;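 note: growth measured after seven days incubation then overnight dye step; 0% = bacteria only wells and 100% = bacteria with antibiotic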
CCHF vOTU inh – blocks the CCHF virus ovarian tumor domain protease | CCHFV vOTU protease, Pep-AMC fluorescence | inhibition, % at 11.5 µM | 0.55% of 370,000 active; note: 0% = vehicle wells with enzyme and 100% = no enzyme wells
GDH-TPI counter-1 – counter-screen for M. tuberculosis FBA inhibitors: GDH-TPI coupled enzymes; GDH-TPI coupled enzyme counterscreen, NADH absorbance; 1.2% of 360,000 active; inhibition, % at 4.8 µM;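 note: 0% = DMSO wells and 100% = wells lacking the enzyme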
RecA intein inh – Mtb RecA intein splicing inhibition; cell-free RecA intein splicing, fluorescence; inhibition, % (test concentration not listed); P9WHJ3; 0.75% of 290,000 active; in the data active = inhibition above about 30%; inconclusive = no clear call, values can overlap the other calls;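 note: 0% = vehicle wells and 100% = reference inhibitor control wells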
Mtb FBA confirm – confirmation of M. tuberculosis fructose-bisphosphate aldolase inhibitors | 78% of 5,600 active | purified M. tuberculosis FBA, fluorescence read-out | shares compounds with FBA Mtb inh | inhibition, % at 1 µM; in the data active = inhibition above about 27%;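 note: 0% = vehicle wells and 100% = reference inhibitor wells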
GDH-TPI counter-2 – GDH-TPI inhibition counter-screen for FBA inhibitors; shares compounds with FBA Mtb inh; GDH-TPI coupled enzyme counterscreen, fluorescence; inhibition, % at 1 µM; 81% of 5,600 active; AID 652141; in the data active = inhibition above about 10%
GDH-TPI DR – GDH-TPI dose response counter-screen for Mtb FBA; shares compounds with FBA Mtb inh; GDH-TPI coupled enzyme assay, fluorescence, artifact counterscreen; IC50, µM; 79% of 170 active; call rule not given here
An asterisk follows results filed as active; ? = inconclusive; . = no result shown; + = active, no number. Shown are actives, neighbours in structure and some others; about 4.2% of the full set was active somewhere. Cut-off read from the data, not from the text of the source, unless noted: active = inhibition above about 30%; inactive = the rest.

SMILES | FBA Mtb inh | Mtb bLac sens | CCHF vOTU inh | GDH-TPI counter-1 | RecA intein inh | Mtb FBA confirm | GDH-TPI counter-2 | others
Cc1nn(-c2ccccc2)c2nc(-c3ccncc3)cc(C(=O)NCc3ccco3)c12 | -1.8 | 98.9 | 14.8 | 4.6 | . | . | .
Cc1c(C)c2cc(Cl)c(OCC(=O)NCCCN3CCCC3=O)cc2oc1=O | 44.7* | . | -25.3 | 33.6* | . | 12.5 | 3.9 | GDH-TPI DR=7.07*
CNc1cnc(-c2ccsc2)cn1 | 88.0* | . | -101.1 | 8.9 | . | 134.1* | 109.9*
COC(=O)c1c(-c2ccc(OC)cc2)sc2cc3c(cc12)OCO3 | 31.7* | 5.6 | -16.1 | 8.4 | . | 72.3* | 77.5*
O=C1C=C[C@H]2CC[C@@H](O)[C@@H]1[C@@H]2Sc1ccccc1 | . | . | 1.0 | . | . | . | .
CCCc1cc(=O)oc2cc(OCC(=O)N3CCC(C(=O)O)(c4ccccc4)CC3)ccc12 | 76.2* | -6.5 | -11.2 | 21.6 | . | 101.4* | 81.3*
CC(C)OC(=O)CSc1nc(N)c(C#N)c(-c2cccs2)c1C#N | 0.0 | -4.6 | -5.3 | 6.2 | -0.3 | . | .
Cc1c(C)c2ccc(OCC(=O)N3CCN(Cc4ccccc4)CC3)cc2oc1=O | 0.4 | 0.4 | 7.1 | 2.9 | . | . | .
C=C(C)Cn1c(SCC(=O)N/N=C(\C)c2ccc(Br)cc2)nnc1-c1ccc(Br)cc1 | . | . | 8.6 | . | . | . | .
COC(=O)[C@]12C[C@H](CC(=O)N3CCCC3)C(=O)N(CCc3ccc(OC)c(OC)c3)C1=C[C@H](C(C)C)O[C@@H]2C1CC1 | . | . | 7.4 | . | . | . | .
O=C(Cc1ccccc1F)N1CCC(n2nnc3ncccc32)CC1 | . | . | -0.3 | . | . | . | .
O=S(=O)(c1ccc(Cl)c(NC(=S)Nc2cccc(O)c2)c1)N1CCOCC1 | -1.1 | -2.1 | 7.3 | 10.7 | -8.3 | . | .
Cc1nc2ccc(C(=O)O)cc2c2c1CC(C)S2 (stereo unspecified) | 60.6* | 46.1 | -38.6 | 2.9 | 0.9 | 43.7* | 30.0*
N#CCC[C@H]1CC[C@]2(CCCN(C(=O)C3CCCC3)C2)O1 | . | . | 0.9 | . | . | . | .
Cc1cc(=O)oc2cc(OCC(=O)NCCCN3CCOCC3)ccc12 | 15.0 | -8.2 | 9.1 | 12.3 | 10.7 | . | .
Cc1ccccc1COC(=O)c1nn(-c2ccccc2)nc1N | 96.9* | 81.0 | -27.3 | 0.4 | 0.4 | 78.9* | 66.5*
Cc1nc2cc(C(=O)N3CCN(C(=O)OCc4ccccc4)CC3)ccc2n1C1CCCC1 | . | . | 10.3 | . | . | . | .
CC1(C)CC(=O)C2=C(C1)N(CCN1CCOCC1)C1=C(C(=O)CC(C)(C)C1)C2c1ccc(Cl)cc1 | 35.9* | -6.3 | -8.8 | 10.1 | -53.7 | 15.3 | 4.0 | GDH-TPI DR=4.61*
[O-]/C(=C(\C(=S)Nc1cccc2ccccc12)[n+]1cccc(CO)c1)c1ccc(Cl)s1 | 31.1* | . | 1.8 | 3.1 | . | 151.0* | 129.0*
CN1Cc2c(N3CCOCC3)nc3sc(C#N)c(N)c3c2CC1(C)C | 78.4* | 4.7 | -66.7 | 5.7 | -8.0 | 13.8 | -4.7 | GDH-TPI DR=1.84*
CC1(C)Cc2nc3oc4c(NCc5ccccc5)ncnc4c3cc2CO1 | 60.1* | -2.5 | -8.2 | -5.3 | 1.6 | 46.8* | 44.4*
COC(=O)c1ccccc1NC(=O)N1CCN(c2ccc(F)cc2)CC1 | 0.4 | 0.6 | -4.3 | -2.5 | 8.2 | . | .
CCCc1cc(=O)oc2cc(C)cc(OCC(=O)NCc3cccnc3)c12 | 76.3* | 0.5 | -13.4 | 1.5 | -5.3 | + | +
CC1(C(=O)N(CC(=O)NC2CCCC2)Cc2ccco2)CC(=O)N=C2C=CC=CN21 (stereo unspecified) | 65.0* | 2.4 | -80.5 | 15.5 | -0.3 | 118.4* | 71.9*
O=C(O)c1ccc(C(=O)Nc2cccc3ccccc23)c(C(=O)O)c1 | 53.9* | 7.1 | -9.3 | 8.6 | 21.3 | 155.2* | 111.5*
SMILES | FBA Mtb inh | Mtb bLac sens | CCHF vOTU inh | GDH-TPI counter-1 | RecA intein inh | Mtb FBA confirm | GDH-TPI counter-2 | others
COC(=O)[C@]12C[C@H](CC(=O)N3CCC(c4ccccc4)CC3)C(=O)N(Cc3cccc4ccccc34)C1=C[C@H](C(C)(C)C)O[C@@H]2C | . | . | 22.8 | . | . | . | .
CCc1cccc(Nc2cc(C)n(-c3cccc(CC)c3)c(=O)c2)c1 | . | . | 3.1 | . | . | . | .
CC(C)=CCC/C(C)=C/CNCC(=O)N1c2ccccc2[C@]2(C)C[C@@H]3C(=O)N(C/C=C(\C)CCC=C(C)C)CC(=O)N3[C@H]12 | . | . | 21.0 | . | . | . | .
COc1ccc2c(CC(=O)O)cc(=O)oc2c1 | 66.4* | -1.8 | -28.9 | 12.3 | 1.2 | + | +
O=C(NCc1c(F)cccc1F)C1CCC(CNS(=O)(=O)c2cccc3cccnc23)CC1 (stereo unspecified) | . | . | 3.2 | . | . | . | .
N#CCSc1n[nH]c2nc3c(c(=O)n12)C1(CCCC1)Cc1ccccc1-3 | 65.8* | -11.8 | -33.8 | -5.8 | -0.7 | 114.7* | 82.7*
Cc1c(C)c2ccc(OC(C)C(=O)NCCCn3ccnc3)c(C)c2oc1=O (stereo unspecified) | 55.3* | 5.6 | -29.8 | 20.7 | -2.0 | 66.6* | 50.7*
CC(=O)N1CCCN(S(=O)(=O)c2ccc3c(c2)oc(=O)n3C)CC1 | . | . | -4.1 | . | . | . | .
CCOc1c2ccc(C(=O)NCc3ccc4c(c3)OCO4)cc2nn1CC | 50.8* | 10.9 | -51.5 | 7.8 | 0.2 | 102.0* | 84.0*
O=C1OCc2cccc3cccc1c23 | 50.4* | -2.4 | -60.7 | 22.6 | 0.3 | 197.6* | 174.3*
CCc1cc(=O)oc2cc(C)cc(OC(C)C(=O)NCCCn3ccnc3)c12 (stereo unspecified) | 53.7* | 2.9 | -17.5 | -8.7 | -0.3 | 5.2 | -6.5
Cc1ccn2c(NC(C)(C)C)c(-c3cccs3)nc2c1 | 33.2* | -5.3 | -63.5 | -3.8 | -0.7 | + | +
COc1ccc2c(c1OC)C(=O)N1C(C(=O)O)Cc3c([nH]c4ccccc34)C21 (stereo unspecified) | 36.4* | 1.6 | -56.6 | 0.3 | -14.0 | 107.3* | 89.3*
c1ccc(CNc2ccccn2)cc1 | 2.9 | 0.8 | 4.0 | 1.4 | -1.3 | . | .
Cc1ccc(-c2nnc(SCc3ccc([N+](=O)[O-])cc3)n2-c2ccccc2)cc1 | . | . | 5.5 | . | . | . | .
COc1cccc2c(=O)c(C/C=C(/C)Cl)c(C)[nH]c12 | 39.4* | 16.2 | 4.1 | 4.4 | -4.0 | 49.8* | 41.6*
CCN(CC)CCN1C(=O)c2ccccc2NC1c1cc(OC)c(OC)c(OC)c1 (stereo unspecified) | 107.0* | -0.4 | -96.7 | 9.3 | -11.7 | + | +
O=S(=O)(O)c1cc(O)c2ccc(Nc3ccccc3)cc2c1 | 35.0* | . | -9.6 | 7.7 | . | 3.9 | -1.0
COc1cccc(-c2ccc(CC[C@H]3O[C@H]4CC[C@@H](CO)O[C@H]4C[C@H]3NC(=O)c3cnccn3)cc2)c1 | . | . | 3.7 | . | . | . | .
COc1cc(/C=N/Nc2ccccn2)ccc1O | 0.6 | -6.9 | 18.5 | 25.2 | -4.1 | . | .
